Molecules are shown by their SMILES. Inconclusive results are not listed. A call without a number means that no potency is given here. More than one record can exist for a structure, and the calls need not agree. Active and inactive are the calls of the source. The call rests on the fitted dose curve; in most records, active means well fitted activation curve with a large enough effect in the repeat runs; inconclusive means weak or mixed curves; inactive means flat fitted curve, though single readings scatter.
Potency means the concentration at half of the fitted maximal effect.

The test can be described thus: A CellTox Green Cytotoxicity Assay to monitor cytotoxicity in HepG2 cells - 24 hour (AID 1224878). Further: nearly all actives have a fitted effect of over 45% in size. The settings on record: CellTox Green fluorescence; series mostly up to 76.8 µM. From the text:
National Center for Advancing Translational Sciences [NCATS]
NIH Chemical Genomics Center [NCGC]
U.S. Environmental Protection Agency [EPA]
National Institutes of Environmental Health Sciences [NIEHS]
National Toxicology Program [NTP]
Cell-based models are critical for drug discovery. Determining the natural cytotoxic effects resulting from test compounds is an essential research activity. A CellTox Green Cytotoxicity Assay to monitor cytotoxicity in real time of continues cell culture during 40 hours of the compound treatment was used to screen Tox21 10K library compounds in HepG2 cells. CellTox Green Cytotoxicity Assay is a nonlytic, homogeneous, biofluorescent method to measure cytotoxicity in cell culture after experimental manipulation. The assay system uses a proprietary asymmetric cyanine dye that is excluded from viable cells but preferentially stains the dead cell's DNA. […] Viable cells produce no appreciable increases in fluorescence. Therefore, the fluorescence signal produced by the binding interaction with dead cell DNA is proportional to cytotoxicity.
The mixture of HepG2 cell suspension and reagents were dispensed at 600cells/6 ul/well in 1536-well tissue culture treated black solid bottom plates using a Multidrop dispenser. After the assay plates were incubated at a 37 C/5% CO2 incubator for 5 hours, 23 nL of compounds dissolved in DMSO, positive and negative controls was transferred to the assay plate by a pintool work station. The plates were incubated at 37 C for 40 hours. The fluorescence intensity were measured at 0h, 8h, 16h, 24h, 32h and 40h time points using ViewLux plate reader during compound treatment.
For `CCSC(=O)N1CCCCCC1`, the Potency result was “inactive”. The result for `NNc1ccccc1` reads “inactive”; that for `FC(F)(F)c1ccc(Cl)cc1`, “inactive”; that for `Oc1ccc(Cl)cc1`, “inactive”. As for `Cc1cccc(C)c1NC(=O)CN1CCCC1=O`, the entry is “inactive”; as for `CCNc1nc(Cl)nc(NC(C)C)n1`, “inactive”. As for `Nc1ncc([N+](=O)[O-])s1`, the entry is “inactive”. Take `COP(=S)(OC)Oc1ccc(SC)c(C)c1`: the Potency result was “inactive”. Consider `O=C(O)c1cc(Oc2ccc(C(F)(F)F)cc2Cl)ccc1[N+](=O)[O-]`, for which the Potency result was “inactive”. As for `Cc1cccc(C)c1N`, the entry is “inactive”; as for `CNC(=O)Oc1cccc2ccccc12`, “inactive”; as for `Cc1cc(Cl)ccc1OC(C)C(=O)O` (stereo not given), “inactive”.

Turning to `O=C(O)C(Br)Br`, the Potency result was “inactive”.

`ClCCOCCCl`: the Potency entry is “inactive”. As for `CCCCC(CC)C(=O)Cl` (stereo not given), the Potency entry is “inactive”. As for `CNc1cnn(-c2cccc(C(F)(F)F)c2)c(=O)c1Cl`, the entry is “inactive”; as for `N#Cc1cccc(C#N)c1`, “inactive”; as for `Oc1c(Br)cc(Br)cc1Br`, “inactive”. As for `CNCC(O)c1ccc(O)cc1` (stereo not given), the entry is “inactive”; as for `CNC(=O)O/N=C/C(C)(C)S(C)(=O)=O`, “inactive”; as for `OCCCCO`, “inactive”. As for `C=CC#N`, the entry is “inactive”.

`OC[C@@H](O)[C@H]1O[C@@H]2O[C@H](C(Cl)(Cl)Cl)O[C@@H]2[C@H]1O`: the Potency result was “inactive”. The result for `CCOP(=S)(OCC)Oc1ccc([N+](=O)[O-])cc1` reads “inactive”; that for `Cc1ccc(N=C=O)cc1N=C=O`, “inactive”. The result for `O=P1(NCCCl)OCCCN1CCCl` (stereo not given) reads “inactive”; that for `Nc1cc(Cl)cc(Cl)c1`, “inactive”. As for `CC(C)c1cccc(C(C)C)c1O`, the figure is 43.6 µM (active) and inactive; as for `O=C(O)CCCc1ccc(N(CCCl)CCCl)cc1`, “inactive”. For `Cc1cccc(N)c1`, the Potency entry was “inactive”. Consider `COS(=O)(=O)OC`, for which the Potency entry is “inactive”. As for `C=C(C)C(=O)OCC(CC)CCCC` (stereo not given), the entry is “inactive”; as for `c1ccc2c(c1)CCCC2`, “inactive”. On to `C[C@H]1C(=O)O[C@@H]2CCN3CC=C(COC(=O)[C@](C)(O)[C@]1(C)O)[C@H]23`, for which the Potency result is “inactive”.

On to `COP(=S)(OC)SCN1C(=O)c2ccccc2C1=O`, for which the Potency result was “inactive”. As for `O=[N+]([O-])c1ccc(Cl)c(Cl)c1`, the entry is “inactive”. As for `Cc1ccc(O)c(C)c1`, the entry is “inactive”.

On to `CC(C)(C)C(=O)CCl`, for which the Potency result was “inactive”. The result for `OCc1ccco1` reads “inactive”.

With `CN(C)NC(=O)CCC(=O)O`, the Potency result was “inactive”.

Source of the values: PubChem BioAssay (Tox21).
